Among the data in PubChem BioAssay are z-score and composite z-score values, retold here.

Activity calls are given as the source filed them.

The nature of test [1]: E. coli DRC41 culture turbidity changes, primary screen, E. coli filamentation inducer project, strain DRC41, OD650, 48 h (AID 1152).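 Further: E. coli MC1000 strain DRC41 lacking acrAB efflux pump and sulA.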 As to conditions: E. coli DRC41 (acrAB sulA), higher = more signal, called active from +8 up or from −8 down.
Test [2] can be described thus: small-molecule binders of probe aLefty1, primary screen, biochemical, small-molecule microarray, 635/667 nm fluorescence (AID 1153).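 Further: score merges spot fluorescence with signal-to-noise ratio from the scanned slide images.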 As to conditions: higher = more signal.
Test [3] can be described thus: PSAC antagonists in infected red cells, primary screen, cell-based, P. falciparum Indochina, OD700, 1 h (AID 1154). As to conditions: P. falciparum Indochina infected RBC osmotic lysis, higher = more signal, called active from +8 up or from −8 down.
Test [4] in a line: PSAC antagonists in infected red cells, primary screen, cell-based, P. falciparum Indochina, OD700, 2 h (AID 1155).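 Further: lysis reports solute entry through the parasite surface anion channel PSAC; channel blockers reduce lysis of infected cells.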 As to conditions: P. falciparum Indochina infected erythrocytes, osmotic lysis OD700; higher = more signal, called active from +8 up or from −8 down.
The nature of test [5]: osmotic lysis modulators in infected erythrocytes, primary screen, PSAC antagonist project, cell-based, P. falciparum Indochina, OD700, 3 h (AID 1156). As to conditions: higher = more signal, called active from +8 up or from −8 down.
A short description of test [6]: PSAC antagonists in infected red cells, primary screen, cell-based, P. falciparum Indochina, OD700, 18 h (AID 1157). As to conditions: P. falciparum Indochina infected erythrocytes, osmotic lysis OD700, 18 h; higher = more signal, called active from +8 up or from −8 down.
The nature of test [7]: modulators of S6 phosphorylation in cells, primary screen, cell-based, A549, cytoblot, luminescence, serum-stimulated (AID 1158).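 Further: serum-stimulated A549 lung adenocarcinoma cells; signal is phosphorylated S6 detected by cytoblot immunostaining with HRP secondary.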 As to conditions: A549 phospho-S6 cytoblot, 5 h, higher = more signal.
Test [8] deals with NADPH oxidase 2 (Homo sapiens) (UniProt P04839). In words: NOX2-dependent H2O2 signal modulators, primary screen, NOX inhibitor project, cell-based, HEK293-NOX2, PMA-stimulated, Amplex Red fluorescence (AID 1159). Further: test concentration not given here. As to conditions: 45 min, higher = more signal, called active from +8 up or from −8 down.
Chain of NADPH oxidase 2 (Homo sapiens) (P04839 whole entry, looked up): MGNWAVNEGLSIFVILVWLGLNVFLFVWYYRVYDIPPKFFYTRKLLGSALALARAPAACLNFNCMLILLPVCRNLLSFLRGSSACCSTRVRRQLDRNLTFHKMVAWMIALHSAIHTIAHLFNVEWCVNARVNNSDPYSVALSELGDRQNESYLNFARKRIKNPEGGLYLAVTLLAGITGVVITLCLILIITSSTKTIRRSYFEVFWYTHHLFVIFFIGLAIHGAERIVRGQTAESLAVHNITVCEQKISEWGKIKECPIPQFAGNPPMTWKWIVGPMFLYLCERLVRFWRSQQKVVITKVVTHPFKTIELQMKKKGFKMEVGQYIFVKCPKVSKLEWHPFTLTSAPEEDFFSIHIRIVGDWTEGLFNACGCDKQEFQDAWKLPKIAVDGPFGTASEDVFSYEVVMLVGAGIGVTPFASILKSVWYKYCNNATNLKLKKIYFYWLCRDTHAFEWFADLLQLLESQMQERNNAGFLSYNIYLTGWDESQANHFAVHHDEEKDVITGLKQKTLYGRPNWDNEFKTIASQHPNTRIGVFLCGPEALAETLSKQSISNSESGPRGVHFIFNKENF
Test [9] deals with NADPH oxidase 4 (Homo sapiens) (UniProt Q9NPH5). Put plainly: NOX4-dependent H2O2 signal modulators, primary screen, NOX inhibitor project, cell-based, HEK293-NOX4, tetracycline-induced, Amplex Red fluorescence (AID 1160). As to conditions: 45 min, higher = more signal, called active from +8 up or from −8 down.
Chain of NADPH oxidase 4 (Homo sapiens) (Q9NPH5 whole entry, looked up): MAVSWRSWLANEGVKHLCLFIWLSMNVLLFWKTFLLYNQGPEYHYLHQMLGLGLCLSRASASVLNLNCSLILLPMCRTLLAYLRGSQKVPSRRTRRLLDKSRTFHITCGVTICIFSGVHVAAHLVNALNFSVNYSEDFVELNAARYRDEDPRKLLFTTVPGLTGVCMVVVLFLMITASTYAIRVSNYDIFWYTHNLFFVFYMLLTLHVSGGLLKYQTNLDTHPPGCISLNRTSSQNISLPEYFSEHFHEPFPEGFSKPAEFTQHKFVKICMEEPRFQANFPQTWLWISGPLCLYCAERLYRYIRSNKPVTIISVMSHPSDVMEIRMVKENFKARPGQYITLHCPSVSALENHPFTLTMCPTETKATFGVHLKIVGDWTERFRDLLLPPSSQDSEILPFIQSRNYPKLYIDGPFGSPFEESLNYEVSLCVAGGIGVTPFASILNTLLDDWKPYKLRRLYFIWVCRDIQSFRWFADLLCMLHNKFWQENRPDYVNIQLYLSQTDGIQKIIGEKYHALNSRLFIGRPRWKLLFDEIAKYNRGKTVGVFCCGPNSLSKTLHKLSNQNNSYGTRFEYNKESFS
Test [10] concerns the target NADPH oxidase 5 (Homo sapiens) (UniProt Q96PH1). Put plainly: NOX5-dependent H2O2 signal modulators, primary screen, NOX inhibitor project, cell-based, HEK293-NOX5, Amplex Red fluorescence (AID 1161). As to conditions: HEK293-NOX5, ionomycin, 45 min, higher = more signal.
Test [11] can be described thus: A549 cell viability effects, profiling panel, calcein-AM fluorescence, 48 h, basal (AID 1162). Further: test concentration not given here. As to conditions: higher = more signal.
The nature of test [12]: adipocyte viability effects, profiling panel, cell-based, 3T3-L1 adipocytes, calcein-AM fluorescence, 48 h, basal (AID 1163). Further: test concentration not given here. As to conditions: 3T3-L1 adipocytes viability, higher = more signal.
Test [13] in a line: HepG2 cell viability effects, profiling panel, calcein-AM fluorescence, 48 h, basal (AID 1164). Further: test concentration not given here. As to conditions: higher = more signal.
A short description of test [14]: MM1S cell viability effects, profiling panel, calcein-AM fluorescence, 48 h, basal (AID 1165).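 Further: viability of MM1S multiple myeloma cells under basal unstimulated conditions; test concentration not given here.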 As to conditions: higher = more signal.
Test [15] in a line: basal RPMI8226 viability, no added stimulus, profiling panel, cell-based, calcein-AM fluorescence, 48 h, PK04 Diversity Set (AID 1166).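 Further: cells grown under basal conditions without added stimulus; test concentration not given here.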 As to conditions: RPMI8226 myeloma viability, higher = more signal.
Test [16] can be described thus: basal HepG2 mitochondrial membrane potential changes, profiling panel, cell-based, JC-1 fluorescence, 24 h, 100 nL compound (AID 1167). Further: test concentration not given here. As to conditions: higher = more signal.
Test [17] in a line: basal 3T3-L1 adipocyte mitochondrial potential changes, profiling panel, cell-based, JC-1 fluorescence, 3T3-L1 adipocytes, 24 h, 100 nL compound (AID 1168). Further: test concentration not given here. As to conditions: JC-1 mitochondrial fluorescence, higher = more signal, called active from +8 up or from −8 down.
A short description of test [18]: basal RPMI8226 mitochondrial membrane potential changes, profiling panel, cell-based, JC-1 fluorescence, 24 h, 100 nL compound (AID 1169). Further: test concentration not given here. As to conditions: RPMI8226 myeloma, JC-1 mitochondrial potential fluorescence, higher = more signal.
The nature of test [19]: basal MM1S mitochondrial membrane potential changes, profiling panel, cell-based, JC-1 fluorescence, 24 h, 100 nL compound (AID 1170). Further: test concentration not given here. As to conditions: higher = more signal.
Test [20] in a line: A549 lung cancer cell viability effects, profiling panel, resazurin fluorescence, 24 h, PK04 Diversity Set (AID 1171). Further: test concentration not given here. As to conditions: higher = more signal, called active from +8 up or from −8 down. (In general: The colour change of resazurin is a common sign of viable cells or microbes.)

Chain of NADPH oxidase 5 (Homo sapiens) (Q96PH1 whole entry, looked up): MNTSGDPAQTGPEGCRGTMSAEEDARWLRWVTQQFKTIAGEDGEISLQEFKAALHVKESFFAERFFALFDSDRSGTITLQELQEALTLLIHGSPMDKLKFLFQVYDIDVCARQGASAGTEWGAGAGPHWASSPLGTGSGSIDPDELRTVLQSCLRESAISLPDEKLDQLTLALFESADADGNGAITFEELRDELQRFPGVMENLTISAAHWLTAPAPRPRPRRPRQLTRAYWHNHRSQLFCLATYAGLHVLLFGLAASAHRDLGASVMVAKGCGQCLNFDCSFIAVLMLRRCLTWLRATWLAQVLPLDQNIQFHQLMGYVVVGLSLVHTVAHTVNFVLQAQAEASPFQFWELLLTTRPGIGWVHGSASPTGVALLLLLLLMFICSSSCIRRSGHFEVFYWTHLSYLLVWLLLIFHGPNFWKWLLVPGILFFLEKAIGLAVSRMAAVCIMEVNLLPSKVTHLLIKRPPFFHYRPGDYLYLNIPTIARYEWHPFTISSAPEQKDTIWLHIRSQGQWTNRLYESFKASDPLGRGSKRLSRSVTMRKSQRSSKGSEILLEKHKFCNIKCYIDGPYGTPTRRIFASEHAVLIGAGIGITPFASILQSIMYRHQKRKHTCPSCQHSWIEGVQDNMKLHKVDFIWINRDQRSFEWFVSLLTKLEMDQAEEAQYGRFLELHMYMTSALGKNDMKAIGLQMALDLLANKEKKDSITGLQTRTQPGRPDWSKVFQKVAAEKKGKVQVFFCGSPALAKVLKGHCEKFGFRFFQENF

Take `COC(=O)CC=C[C@@H](C)[C@@H](C=NO[C@H](C)c1cn([C@@H]2COC[C@H]2O)nn1)NS(=O)(=O)c1ccc(C)cc1`: the z-score was 0.876 (inactive) in [1]; 1.43 (inactive) in test [3]; 0.269 (inactive) in test [4]; 0.785 (inactive) in test [5]; 0.465 (inactive) in test [6]; 0.459 in [7]. The z-score in [8] is -0.283 (inactive); in [9] it was 0.891 (inactive); in test [10], 0.309; in test [11], 0.802; in test [12], -0.628; in test [13], 1.16. The z-score was 0.111 in test [14]; 0.188 in test [15]; -0.156 in test [16]; 0.766 (inactive) in test [17]; 0.556 in test [18]; -1.25 in test [19]. Besides, the z-score in [20] is -1.14 (inactive). For the same compound, in test [2], the composite z-score is -0.274.
For `CCc1cc2c(nc1CC)CCN(CCC(C)=NO[C@@H](C)c1cn([C@H](CO)Cc3ccccc3)nn1)C2`, the z-score in test [1] is 0.0933 (inactive); in test [3] it was 4.48 (inactive); in [4] it was 0.586 (inactive); in test [5], -0.0919 (inactive); in test [6], 0.49 (inactive); in [7], 0.434. The z-score is -1.4 (inactive) in [8]; 0.033 (inactive) in [9]; 0.858 in test [10]; 0.669 in test [11]; 0.367 in test [12]; 1.8 in test [13]. Besides, the z-score in test [14] was 0.73; in test [15], 0.18; in [16], 2.44; in [17], 0.254 (inactive); in test [18] it was -0.279; in test [19], -0.525. Further, the z-score in test [20] is 0.0367 (inactive). The compound also had a composite z-score in test [2] of -0.0011.
Consider `CCOC(=O)[C@H](CC(C)C)NC(=O)CCC1CC(OC(=O)NCCc2ccc(F)cc2)CC2(CCCC(COC(=O)NCCC(C)C)O2)O1` (stereo not given in full), for which the z-score was -1.14 (inactive) in test [1]; 6.28 (inactive) in test [3]; 0.267 (inactive) in test [4]; 0.0542 (inactive) in [5]; 0.0517 (inactive) in [6]; -0.326 in [7]. In addition, the z-score was 1.26 (inactive) in [8]; -1.27 (inactive) in test [9]; -0.8 in test [10]; -0.646 in test [11]; 0.174 in test [12]; 0.0995 in test [13]. For the same compound, the z-score is 0.773 in test [14]; -0.479 in test [15]; -0.488 in test [16]; 0.152 (inactive) in [17]; 0.248 in test [18]; -0.00687 in test [19]. Besides, the z-score in test [20] was 0.0692 (inactive). For the same compound, in [2], the composite z-score was 0.0451.
With `O=c1n(Cc2cc3c(cc2Cl)OCO3)c(=O)n2n1CC[C@@H]1C(=NOC[C@@H](O)COCc3ccco3)[C@H]3O[C@H]3[C@@H](O)[C@@H]12`, the z-score in test [1] was -0.289 (inactive); in [3], 0.0384 (inactive); in [4], 0.012 (inactive); in test [5], -0.258 (inactive); in test [6], -0.138 (inactive); in [7], 0.393. In addition, the z-score in test [8] was 0.0338 (inactive); in test [9] it was -1.95 (inactive); in [10], -0.278; in test [11], -0.158; in [12] it was -0.322; in test [13] it was 0.105. Further, the z-score in test [14] is 0.0423; in [15] it was -0.552; in test [16], -0.611; in test [17] it was -1.6 (inactive); in [18], 0.0236; in test [19] it was -0.211. In addition, the z-score in test [20] is -0.127 (inactive). This compound gave a composite z-score in [2] of 0.175.
With `COc1ccc(O[C@H]2C=C[C@@H](c3ccccc3)O[C@@H]2CON=C(C)CCC(=O)OC[C@H]2O[C@H](c3ccccc3)C=C[C@@H]2Oc2ccc(OC)cc2)cc1`, the z-score was 0.274 (inactive) in test [1]; 0.99 (inactive) in [3]; 0.328 (inactive) in [4]; 0.104 (inactive) in test [5]; 0.464 (inactive) in test [6]; -0.661 in test [7]. For the same compound, the z-score in test [8] was -0.2 (inactive); in test [9], 0.988 (inactive); in test [10], -0.925; in [11] it was -0.094; in test [12] it was -0.603; in test [13], -0.144. In addition, the z-score is -1.44 in [14]; -0.31 in test [15]; 1.08 in test [16]; 0.244 (inactive) in test [17]; 0.534 in [18]; -0.492 in test [19]. Further, the z-score in test [20] is 0.305 (inactive). The same compound came in with a composite z-score in test [2] of 0.64.
`CO[C@@H]1COC(=O)[C@@H]2CCCN2C(=O)[C@@H](C)COC(=O)CC=C[C@H]1C`: the z-score was -0.481 (inactive) in test [1]; 0.202 (inactive) in test [3]; -0.116 (inactive) in [4]; 0.601 (inactive) in test [5]; 0.0246 (inactive) in [6]; -0.641 in [7]. The z-score in test [8] was -0.48 (inactive); in test [9], 0.393 (inactive); in test [10], 0.0919; in [11], -1.06; in [12], -0.11; in [13], -0.321. Also, the z-score in test [14] was 0.0099; in test [15], -0.748; in [16] it was -0.2; in [17], -1.49 (inactive); in test [18], -0.0504; in test [19], -0.684. Also, the z-score in [20] was 0.948 (inactive). This compound also registered a composite z-score in [2] of 0.0553.
For the compound `CCOC(=O)[C@H](CC(C)C)NC(=O)CCC1CC(OC(=O)NCc2cccc3ccccc23)CC2(CCCC(COC(=O)NCc3cccc(C(F)(F)F)c3)O2)O1` (stereo not given in full), the z-score in test [1] is 0.366 (inactive); in test [3] it was -0.406 (inactive); in test [4] it was -0.0787 (inactive); in [5], 0.976 (inactive); in test [6], 0.613 (inactive); in test [7], 0.273. Also, the z-score in [8] is 0.176 (inactive); in test [9] it was 0.794 (inactive); in test [10] it was 0.259; in test [11] it was -0.442; in [12] it was -0.302; in test [13], 0.8. For the same compound, the z-score is 0.484 in test [14]; 0.38 in test [15]; 0.936 in test [16]; 0.346 (inactive) in [17]; 0.0118 in [18]; -0.851 in test [19]. Further, the z-score in test [20] is -0.75 (inactive). The compound also registered a composite z-score in test [2] of -0.144.
Take `COc1ccc(O[C@@H]2[C@H](O)CO[C@@H]2C=Cc2ccccc2)cc1`: the z-score is -1.74 (inactive) in [1]; 5.53 (inactive) in test [3]; -0.0327 (inactive) in [4]; 1.23 (inactive) in test [5]; -0.66 (inactive) in [6]; 1.49 in test [7]. Further, the z-score in test [8] is 0.561 (inactive); in test [9], -0.92 (inactive); in test [10], -2.07; in [11], 0.069; in test [12] it was 1.72; in [13], -0.0757. Besides, the z-score in test [14] was -2.82; in test [15] it was -1.1; in [16], 1.11; in test [17], 0.6 (inactive); in test [18], 0.132; in test [19] it was 0.322. The z-score in test [20] is -0.548 (inactive). Also, in [2], the composite z-score stood at 0.417.
With `O=C1[C@H]2[C@H]3[C@H](O)[C@H](O)CC(=NO[C@@H]4O[C@H](CO)[C@@H](O)[C@H](O)[C@H]4O)[C@H]3CC[C@H]2C(=O)N1c1cccc(Oc2ccccc2)c1`, the z-score in test [1] was -0.024 (inactive); in [3], 0.257 (inactive); in [4] it was 0.452 (inactive); in [5], 0.253 (inactive); in test [6], 0.207 (inactive); in test [7] it was -0.576. Moreover, the z-score was 0.7 (inactive) in [8]; 0.325 (inactive) in [9]; -0.54 in [10]; -0.0287 in test [11]; -0.171 in test [12]; -0.733 in [13]. Besides, the z-score in test [14] was 0.411; in test [15], -0.782; in test [16], 0.629; in test [17] it was -0.235 (inactive); in test [18], 0.142; in test [19], -0.827. Further, the z-score in [20] was 1.08 (inactive). Besides, the composite z-score in test [2] was -0.286.
